Reference: PubChem BioAssay
Where “and” joins values, the source holds several entries; their conditions need not be identical. Equal values may be shown once. Calls of active or inactive are those of the source. Unless noted, no rule for the calls is given here.

Key:
[1] = liver-stage malaria parasite growth inhibition, primary screen, cell-based, HepG2, luciferase luminescence, HepG2 viability (AID 624349; in the data active = parasite load remaining mostly below about 12%, no sharp cut-off; inactive = mostly above about 10%;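 also: 100% = mean of DMSO negative control wells on the same plate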); settings: P. berghei liver stage in HepG2, luciferase luminescence, concentration not given here; parasite load remaining: stronger effect = lower value; viability: measured here: HepG2 viability without parasites
[2] = viability rescue of complex I mutant cybrids, primary screen, cell-based, galactose medium, ATP luminescence (AID 1645843;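 active = z-score of at least 1.8 in each of two replicates, scored against plate mean and spread of sample wells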;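 also: positive z means more ATP and so rescue of galactose-driven cybrid death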); settings: complex I mutant cybrid cells, 72 h, stronger effect = higher value
[3] = inhibitors of Cryptococcus chitosan production, flow cytometry, Cibacron Brilliant Red staining (AID 1347148); settings: Cryptococcus neoformans chitosan, stronger effect = lower value; at 10 µM unless noted;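 also: compound exposure lasted three days at 37 degrees C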
[4] = kinase inhibitors against Plasmodium liver-stage infection, cell-based, known kinase inhibitor set, luminescence, hepatoma host viability (AID 624392); settings: Plasmodium liver stage in hepatoma cells, luciferase luminescence, concentration not given here; liver cell % of control: measured here: host liver cell viability; parasite % of control: stronger effect = lower value;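 also: infected cells incubated roughly two days before readout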
[5] = LFS_MB_1R medulloblastoma cell growth inhibition, synergistic combos for chromothripsis tumors, cisplatin or BGB combos (AID 1671452; in the data active = inhibition above about 80%;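 also: cells exposed for 96 hours before readout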); settings: LFS_MB_1R medulloblastoma cells, stronger effect = higher value
[6] = CRL2098 osteosarcoma cell growth inhibition, synergistic combos for chromothripsis tumors, BGB or cisplatin IC20 combos (AID 1671454; in the data active = inhibition above about 80%;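 also: cells exposed for 96 h before readout; 0% = vehicle DMSO and 100% = killing by high DMSO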); settings: CRL2098 osteosarcoma cells, drug combinations, stronger effect = higher value
[7] = HD-MB03 medulloblastoma cell growth inhibition, synergistic combos for chromothripsis tumors, BGB or cisplatin IC20 combos (AID 1671455; in the data active = inhibition above about 83%;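 also: 0% = vehicle DMSO and 100% = high DMSO as cytotoxic control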); settings: HD-MB03 medulloblastoma cells, stronger effect = higher value
[8] = UWB1.289 ovarian carcinoma cell growth inhibition, synergistic combos for chromothripsis tumors, BGB or cisplatin combos (AID 1671456; in the data active = inhibition above about 80%;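 also: cells exposed to compound for four days; 0% = vehicle DMSO and 100% = killing by high DMSO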); settings: UWB1.289 ovarian carcinoma cells, stronger effect = higher value
[9] = LFS_MB_2R medulloblastoma cell growth inhibition, synergistic combos for chromothripsis tumors, cisplatin combos (AID 1671457; in the data active = inhibition above about 80%;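 also: cells exposed to compound for four days before readout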); settings: LFS_MB_2R medulloblastoma cells, stronger effect = higher value
[10] = UWB1.289_BRCA1 ovarian cancer growth, cell-based, BGB or cisplatin combinations (AID 1671459; in the data active = inhibition above about 80%); settings: UWB1.289 BRCA1 ovarian carcinoma, drug combinations, stronger effect = higher value
[11] = human astrocyte viability loss, single and combined drugs, cytotoxicity control for chromothriptic childhood tumor combination screen, cell-based, BGB or cisplatin IC20 combos (AID 1671460; in the data active = inhibition above about 80%;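 also: cells exposed to compounds for 96 hours before viability readout; 0% = vehicle and 100% = killing control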); settings: Human astrocytes, drug combinations, stronger effect = higher value
[12] = circadian clock period modulators, cell-based, LOPAC library, luminescence reporter (AID 2774); settings: circadian reporter cells, at 7 µM, actives lie on both sides;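 also: values are relative to mean of DMSO wells on each plate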
[13] = system: Hepatitis C virus NS3 helicase; assay: HCV NS3 helicase inhibitors, primary screen, biochemical, fluorescence polarization, LOPAC1280 library (AID 687035; in the data active = inhibition above about 37%); settings: Purified HCV NS3 helicase, Cy5-dT15 ssDNA binding fluorescence polarization; stronger effect = higher value; concentration not given here
[14] = Cy5 fluorescence quenching or enhancement artefacts, artefact control for HCV NS3 helicase inhibitor project, biochemical, LOPAC1280 (AID 687037); settings: Cy5-DNA-NS3h complex fluorescence interference counterscreen
[15] = phospholipid biosynthesis inhibitors in animal cells, primary screen, cell-based, LOPAC library, screen 4 (AID 1347384); settings: phospholipid biosynthesis inhibition screen, at 10 µM
[16] = hESC survival regulators, cell-based (AID 493140); settings: human embryonic stem cell survival screen; stronger effect = higher value;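 also: cells exposed to compounds for four days before counting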
[17] = biological target: NAD(+) hydrolase SARM1 (Homo sapiens) (UniProt Q6SZW1); assay: SARM1 TIR NADase inhibitors, cell lysate, NAD-Glo luminescence (AID 1508614;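 active = compound whose remaining NAD level is above about 45 nM, limit read from the data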;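 also: higher remaining NAD means stronger inhibition of SARM1 NADase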); settings: SAM-TIR HEK293T lysate NADase, at 1 µM, stronger effect = higher value
Chain of NAD(+) hydrolase SARM1 (Homo sapiens) (Q6SZW1 whole entry, looked up): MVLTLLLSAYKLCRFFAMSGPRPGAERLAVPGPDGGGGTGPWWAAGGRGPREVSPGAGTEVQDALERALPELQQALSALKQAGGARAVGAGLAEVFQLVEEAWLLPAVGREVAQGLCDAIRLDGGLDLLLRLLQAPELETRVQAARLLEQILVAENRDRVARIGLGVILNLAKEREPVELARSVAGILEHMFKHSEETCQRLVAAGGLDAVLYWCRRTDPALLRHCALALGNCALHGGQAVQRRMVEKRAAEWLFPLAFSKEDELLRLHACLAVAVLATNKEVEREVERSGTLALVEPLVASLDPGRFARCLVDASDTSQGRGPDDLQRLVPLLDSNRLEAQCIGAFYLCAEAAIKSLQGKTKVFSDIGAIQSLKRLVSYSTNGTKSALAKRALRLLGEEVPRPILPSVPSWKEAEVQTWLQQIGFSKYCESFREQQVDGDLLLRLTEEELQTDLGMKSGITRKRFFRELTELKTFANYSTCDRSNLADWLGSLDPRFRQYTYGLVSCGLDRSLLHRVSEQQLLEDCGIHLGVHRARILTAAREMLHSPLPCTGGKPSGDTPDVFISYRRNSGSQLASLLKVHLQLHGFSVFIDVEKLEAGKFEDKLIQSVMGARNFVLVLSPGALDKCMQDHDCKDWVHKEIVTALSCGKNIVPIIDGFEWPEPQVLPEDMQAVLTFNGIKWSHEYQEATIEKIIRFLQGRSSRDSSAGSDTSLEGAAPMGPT

[18] = measured here: combination with BGB IC40, at 0.05 µM
[19] = measured here: combination with cisplatin, at 0.5 µM
[20] = measured here: combination with cisplatin, at 5 µM
[21] = measured here: combination with BGB at IC20, at 0.5 µM
[22] = measured here: combination with cisplatin at IC20, at 0.5 µM
[23] = measured here: combo with BGB at IC20, at 0.5 µM
[24] = measured here: combo with cisplatin at IC20, at 0.5 µM
[25] = measured here: inhibition with BGB combination, at 0.05 µM
[26] = measured here: inhibition with cisplatin combination, at 0.05 µM
[27] = BGB combination, concentration series, at 5 µM
[28] = cisplatin combination, concentration series, at 5 µM
[29] = measured here: combo with BGB IC20, at 0.5 µM
[30] = measured here: combo with cisplatin IC20, at 0.5 µM

## C[N+]1(C)[C@@H]2CC(OC(=O)C(O)(c3cccs3)c3cccs3)C[C@H]1[C@@H]1O[C@@H]12 (some centres not stated)
[1]
  parasite load remaining: 18% (inactive)
  viability: 66.5%
[2]
  z-score: 0.685 (inactive)

## C/C=C1\C2C=C(C)CC1(N)c1ccc(=O)[nH]c1C2 (configuration not stated)
[3]
  fold fluorescence: 4.5 [at 206.3 µM] (inactive)

## COc1cc(Oc2ccnc3cc(OC)c(OC)cc23)ccc1NC(=O)NC(C)c1nccs1 (configuration not stated)
[4]
  liver cell % of control: 91.8% and 94.8% and 112%
  parasite % of control: 110% (inactive) and 137% (inactive) and 49.5% (inactive)

## COc1cc2ncnc(-n3nc(-c4ccccn4)nc3N)c2cc1OC
[5]; at 0.5 µM
  inhibition: -45.7% (inactive)
[5]; [18]
  inhibition: -46.2%
[5]; [19]
  inhibition: -87.1%
[5]; [20]
  inhibition: -37.2%
[6]; at 0.5 µM
  inhibition: -78.1% (inactive)
[6]; [21]
  inhibition: -51.1%
[6]; [22]
  inhibition: -60.2%
[7]; at 0.5 µM
  inhibition: -15.7% (inactive)
[7]; [23]
  inhibition: -13.6%
[7]; [24]
  inhibition: -21.1%
[8]; at 0.5 µM
  inhibition: -16.4% (inactive)
[8]; [25]
  inhibition: -29.1%
[8]; [26]
  inhibition: -13.1%
[9]; at 0.5 µM
  inhibition: -18.6% (inactive)
[9]; [19]
  inhibition: -13.8%
[9]; [20]
  inhibition: 1.78%
[10]; [27]
  inhibition: 15%
[10]; at 0.5 µM
  inhibition: -15.7% (inactive)
[10]; [28]
  inhibition: 9.66%
[11]; at 0.5 µM
  inhibition: 6.38% (inactive)
[11]; [29]
  inhibition: 7.82%
[11]; [30]
  inhibition: -1.55%

## OCc1ccc(-c2nn(Cc3ccccc3)c3ccccc23)o1
[12]
  period change: -0.37 h (inactive)
[13]
  inhibition: 0% (inactive)
[14]
  fluorescence ratio (interference): 1 (inactive)
[3]
  fold fluorescence: 11.2 [at 164.3 µM] (inactive)
[15]
  outcome: inactive
[2]
  z-score: -0.46 (inactive)

## COc1ccc(Cc2nccc3cc(OC)c(OC)cc23)cc1OC
[15]
  outcome: inactive

## COCCNCCCn1c(C(=O)CF)c(-c2ccc(C)cc2)c2c(N)ncnc21
[4]
  parasite % of control: 34.2% (inactive) and 108% (inactive) and 115% (inactive)

## Cc1cnc(CNC(=O)c2c(=O)c3ccc(N4CCCN(C)CC4)nc3n3c2sc2ccccc23)cn1
[5]; at 0.5 µM
  inhibition: 6.38% (inactive) and -24.6% (inactive)
[5]; [18]
  inhibition: -8.97% and -9.02%
[5]; [19]
  inhibition: 91.9% and 6.04%
[5]; [20]
  inhibition: 104% and 102%
[6]; at 0.5 µM
  inhibition: 31.8% (inactive) and -46.4% (inactive)
[6]; [21]
  inhibition: 40.6% and -32.3%
[6]; [22]
  inhibition: 37% and -70.3%
[7]; at 0.5 µM
  inhibition: 51.2% (inactive) and 21.9% (inactive)
[7]; [23]
  inhibition: 53.1% and 31.3%
[7]; [24]
  inhibition: 36.7% and 11.5%
[8]; at 0.5 µM
  inhibition: 39.7% (inactive) and 9.86% (inactive)
[8]; [25]
  inhibition: -5.3% and -40%
[8]; [26]
  inhibition: -10.5% and -7.68%
[9]; at 0.5 µM
  inhibition: -14.9% (inactive) and -31.5% (inactive)
[9]; [19]
  inhibition: -16.1% and -30.8%
[9]; [20]
  inhibition: 108% and -28.8%
[10]; [27]
  inhibition: 117% and 38.3%
[10]; at 0.5 µM
  inhibition: 44.8% (inactive) and 2% (inactive)
[10]; [28]
  inhibition: 122% and 71.6%
[11]; at 0.5 µM
  inhibition: 45.8% (inactive) and 19.7% (inactive)
[11]; [29]
  inhibition: 41.5% and 16.4%
[11]; [30]
  inhibition: 31.2% and 2.96%

## Cc1cc(C(C)Nc2ccccc2)c2nc(N3CCOCC3)cc(=O)n2c1 (configuration not stated)
[1]
  parasite load remaining: 33.1% (inactive)
  viability: 62.4%
[4]
  liver cell % of control: 99% and 87.4% and 105%
  parasite % of control: 84.7% (inactive) and 70.8% (inactive) and 54.4% (inactive)

## Cn1cc(-c2ccc3nnc(C(F)(F)c4ccc5ncccc5c4)n3n2)cn1
[4]
  liver cell % of control: 86.8% and 81.6% and 92.2%
  parasite % of control: 347% (inactive) and 352% (inactive) and 281% (inactive)

## O=c1cc(-c2ccc(O)c(O)c2)oc2cc(O)cc(O)c12
[12]
  period change: 0.085 h (inactive)
[16]
  survival: 0.75 (inactive)
[1]
  parasite load remaining: 83% (inactive)
  viability: 96.4%

## CN(C)c1cc(NC(=O)CNC(C)(C)C)c(O)c2c1C[C@H]1C[C@H]3[C@H](N(C)C)C(=O)C(C(N)=O)=C(O)[C@@]3(O)C(=O)C1=C2O
[17]
  remaining NAD: 10 nM (inactive)

## CN(C)N=Nc1nc[nH]c1C(N)=O
[16]
  survival: 12.2 (inactive)
[1]
  parasite load remaining: 83.6% (inactive) and 67% (inactive)
  viability: 97.7% and 78.1%
